The full data set covers some 7,900 targets. This sample favours those with a hit. About 0.6% of all pairs of compound and target were hits. Unmarked numbers belong to inactive results.
Key:
Experiment in all cases: log2 fold change, soluble protein after heating vs DMSO (PISA); higher = thermal stabilisation; K562 cells, 10 uM, 30 min; active = over 0.2 and 3.5 SD of the protein, either way, in both replicates (recomputed)
IRAK-1-4 Inhibitor I = compound: C1COCCN1CCN2C3=CC=CC=C3N=C2NC(=O)C4=CC(=CC=C4)[N+](=O)[O-] [IRAK-1-4 Inhibitor I]
Summary of the method: (§1)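 K562 cells (2×10^6 cells/mL) were treated with 10 μM compound for 30 min, and aliquots were heated for 3 min over 48°C-58°C. Pooled aliquots were extracted in PBS with 0.5% NP-40 at 4°C, and the supernatant after 21,000xg for 90 min was measured by TMTpro 16plex LC-MS/MS with channel sums equalised. Reported thermal stability, relative to control samples and from duplicates, is a log2 fold change.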

ibrutinib = compound: C=CC(=O)N1CCC[C@@H](n2nc(-c3ccc(Oc4ccccc4)cc3)c3c(N)ncnc32)C1 [ibrutinib]
Summary of the method: as §1

[1] = compound: CC(=O)c1cnc2ccc(-c3cc(Cl)c(O)c(Cl)c3)nc2c1N[C@H]1CC[C@H](CN(C)C)CC1
Summary of the method: as §1

ralimetinib = compound: CC(C)(C)Cn1c(N)nc2ccc(-c3[nH]c(C(C)(C)C)nc3-c3ccc(F)cc3)nc21 [ralimetinib]
Summary of the method: as §1

[2] = compound: CC(C)(O)CC(=O)NCCn1ccc2ncnc(Nc3ccc(Oc4cccc(C(F)(F)F)c4)c(Cl)c3)c21
Summary of the method: as §1

[3] = compound: CC(C)C1=C2N=C(C=C(N2N=C1)NCC3=CC=CC=C3)NCCCCCCN
Summary of the method: as §1

[4] = compound: CC(C)C[C@@H](C=O)NC(=O)[C@H](CC(C)C)NC(=O)[C@H](CC(C)C)NC(=O)OCc1ccccc1
Summary of the method: as §1

pinometostat = compound: CC(C)N(C[C@H]1O[C@@H](n2cnc3c(N)ncnc32)[C@H](O)[C@@H]1O)[C@H]1C[C@@H](CCc2nc3cc(C(C)(C)C)ccc3[nH]2)C1 [pinometostat]
Summary of the method: as §1

[5] = compound: CC1=C(C(CC(=O)N1)C2=CC=C(C=C2)C(F)(F)F)C(=O)NC3=C(C=C4C(=C3)C=NN4)F
Summary of the method: as §1

[6] = compound: CC1=C(C2=C(C=C1)C(=O)C3=CC=CC=C3N2CCCN)C
Summary of the method: as §1

[7] = compound: CC1=C(C=C(C=C1)NC(=O)C2=CC(=CC=C2)C(C)(C)C#N)NC3=CC4=C(C=C3)N=CN(C4=O)C
Summary of the method: as §1

[8] = compound: CC1=C(C=C(C=C1)NC(=O)C2=CC(=CC=C2)N(C)C)NC(=O)C3=CC=C(C=C3)O
Summary of the method: as §1

[9] = compound: CC1=CC=C(C=C1)SC2=C3C=C(SC3=CN=C2)C(=O)N
Summary of the method: as §1

[10] = compound: CC1=NC(=CC=C1)C2=C(N=C(N2)C(C)(C)C)C3=CC4=NC=CN=C4C=C3
Summary of the method: as §1

Nexturastat A = compound: CCCCN(Cc1ccc(C(=O)NO)cc1)C(=O)Nc1ccccc1 [Nexturastat A]
Summary of the method: as §1

[11] = compound: CCCS(=O)(=O)Nc1ccc(F)c(C(=O)c2c[nH]c3ncc(Cl)cc23)c1F
Summary of the method: as §1

[12] = compound: CCCc1cc(C)[nH]c(=O)c1CNC(=O)c1cc(-c2ccnc(N3CCN(C)CC3)c2)cc2c1cnn2C(C)C
Summary of the method: as §1

givinostat = compound: CCN(CC)Cc1ccc2cc(COC(=O)Nc3ccc(C(=O)NO)cc3)ccc2c1 [givinostat]
Summary of the method: as §1

barasertib = compound: CCN(CCCOc1ccc2c(Nc3cc(CC(=O)Nc4cccc(F)c4)[nH]n3)ncnc2c1)CCOP(=O)(O)O [barasertib]
Summary of the method: as §1

vemurafenib = compound: CCCS(=O)(=O)Nc1ccc(F)c(C(=O)c2c[nH]c3ncc(-c4ccc(Cl)cc4)cc23)c1F [vemurafenib]
Summary of the method: as §1

Sequence of UniProt P18846 (P18846 whole entry, looked up): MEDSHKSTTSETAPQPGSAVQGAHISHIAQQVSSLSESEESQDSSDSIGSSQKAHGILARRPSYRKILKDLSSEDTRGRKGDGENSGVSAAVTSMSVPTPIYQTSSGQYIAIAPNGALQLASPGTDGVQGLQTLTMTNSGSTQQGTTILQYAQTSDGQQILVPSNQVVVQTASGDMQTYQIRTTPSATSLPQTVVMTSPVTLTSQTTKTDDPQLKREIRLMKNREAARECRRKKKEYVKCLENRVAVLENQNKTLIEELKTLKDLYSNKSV
Sequence of UniProt P00966 (P00966 whole entry, looked up): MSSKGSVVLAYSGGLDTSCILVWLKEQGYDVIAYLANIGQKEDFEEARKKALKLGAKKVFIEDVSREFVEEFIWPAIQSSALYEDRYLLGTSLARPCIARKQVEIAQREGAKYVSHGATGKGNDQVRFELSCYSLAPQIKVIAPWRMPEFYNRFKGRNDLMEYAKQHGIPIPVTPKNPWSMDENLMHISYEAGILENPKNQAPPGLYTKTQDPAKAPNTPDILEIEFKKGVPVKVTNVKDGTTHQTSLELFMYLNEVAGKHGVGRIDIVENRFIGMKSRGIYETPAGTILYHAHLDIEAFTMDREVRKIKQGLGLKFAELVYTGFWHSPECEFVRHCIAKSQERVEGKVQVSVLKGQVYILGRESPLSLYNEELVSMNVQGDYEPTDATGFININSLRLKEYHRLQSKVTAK
Sequence of UniProt P02749 (P02749 whole entry, looked up): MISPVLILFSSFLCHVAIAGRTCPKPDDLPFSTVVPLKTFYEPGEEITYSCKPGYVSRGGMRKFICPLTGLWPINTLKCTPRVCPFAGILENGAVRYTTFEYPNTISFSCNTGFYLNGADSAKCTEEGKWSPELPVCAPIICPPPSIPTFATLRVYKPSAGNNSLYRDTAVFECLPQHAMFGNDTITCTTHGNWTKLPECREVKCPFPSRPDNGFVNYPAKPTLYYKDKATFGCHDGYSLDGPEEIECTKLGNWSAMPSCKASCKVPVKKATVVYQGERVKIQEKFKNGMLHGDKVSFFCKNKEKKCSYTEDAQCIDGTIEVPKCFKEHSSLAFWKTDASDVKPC
Sequence of UniProt Q9Y6H3 (Q9Y6H3 whole entry, looked up): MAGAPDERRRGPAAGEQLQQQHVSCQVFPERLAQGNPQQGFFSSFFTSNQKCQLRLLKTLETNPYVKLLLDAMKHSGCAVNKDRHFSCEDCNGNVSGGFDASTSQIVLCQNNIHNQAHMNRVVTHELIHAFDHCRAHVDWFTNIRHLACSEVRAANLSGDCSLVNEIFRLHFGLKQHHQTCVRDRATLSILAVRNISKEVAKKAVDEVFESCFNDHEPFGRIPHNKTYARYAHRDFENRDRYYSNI
Sequence of UniProt P05091 (P05091 whole entry, looked up): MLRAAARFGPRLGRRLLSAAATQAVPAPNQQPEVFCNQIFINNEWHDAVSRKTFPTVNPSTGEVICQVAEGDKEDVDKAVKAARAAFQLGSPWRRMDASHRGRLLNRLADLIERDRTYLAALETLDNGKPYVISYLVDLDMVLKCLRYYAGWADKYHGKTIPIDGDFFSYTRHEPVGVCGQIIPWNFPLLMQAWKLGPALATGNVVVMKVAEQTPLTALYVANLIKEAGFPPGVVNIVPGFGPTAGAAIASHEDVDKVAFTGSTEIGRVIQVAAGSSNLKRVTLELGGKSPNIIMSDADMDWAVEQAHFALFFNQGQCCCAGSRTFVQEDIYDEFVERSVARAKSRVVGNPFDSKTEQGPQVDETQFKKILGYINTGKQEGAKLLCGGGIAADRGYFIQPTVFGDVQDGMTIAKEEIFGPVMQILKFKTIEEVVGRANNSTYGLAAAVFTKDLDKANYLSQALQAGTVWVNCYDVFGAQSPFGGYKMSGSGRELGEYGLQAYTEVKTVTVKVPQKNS
Sequence of UniProt Q96G97 (Q96G97 whole entry, looked up): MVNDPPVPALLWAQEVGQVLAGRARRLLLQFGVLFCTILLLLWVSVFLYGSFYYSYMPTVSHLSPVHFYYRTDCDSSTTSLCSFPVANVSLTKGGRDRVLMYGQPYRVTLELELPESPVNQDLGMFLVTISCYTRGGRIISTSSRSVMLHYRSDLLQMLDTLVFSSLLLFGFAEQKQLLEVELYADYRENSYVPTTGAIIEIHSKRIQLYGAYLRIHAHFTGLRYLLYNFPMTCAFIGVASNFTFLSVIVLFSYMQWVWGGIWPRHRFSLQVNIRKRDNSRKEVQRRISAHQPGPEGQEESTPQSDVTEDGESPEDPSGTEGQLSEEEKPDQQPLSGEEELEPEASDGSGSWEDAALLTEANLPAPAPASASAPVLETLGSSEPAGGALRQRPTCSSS
Sequence of UniProt Q53FZ2 (Q53FZ2 whole entry, looked up): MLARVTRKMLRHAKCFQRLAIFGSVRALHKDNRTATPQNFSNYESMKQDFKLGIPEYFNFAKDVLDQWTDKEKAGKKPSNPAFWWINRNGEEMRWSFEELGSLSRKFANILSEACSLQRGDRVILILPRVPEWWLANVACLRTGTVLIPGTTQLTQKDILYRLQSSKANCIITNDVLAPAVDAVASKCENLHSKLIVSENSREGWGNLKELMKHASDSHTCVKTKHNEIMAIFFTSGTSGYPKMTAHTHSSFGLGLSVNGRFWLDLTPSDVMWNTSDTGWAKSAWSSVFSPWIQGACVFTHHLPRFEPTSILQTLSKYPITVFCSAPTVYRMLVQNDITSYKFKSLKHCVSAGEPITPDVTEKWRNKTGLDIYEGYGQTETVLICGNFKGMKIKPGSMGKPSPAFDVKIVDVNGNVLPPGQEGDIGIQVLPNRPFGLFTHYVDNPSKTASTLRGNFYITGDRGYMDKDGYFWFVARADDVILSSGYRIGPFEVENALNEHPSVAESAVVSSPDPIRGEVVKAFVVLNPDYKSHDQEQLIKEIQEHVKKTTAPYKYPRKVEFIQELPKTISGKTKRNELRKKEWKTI
Sequence of UniProt P24666 (P24666 whole entry, looked up): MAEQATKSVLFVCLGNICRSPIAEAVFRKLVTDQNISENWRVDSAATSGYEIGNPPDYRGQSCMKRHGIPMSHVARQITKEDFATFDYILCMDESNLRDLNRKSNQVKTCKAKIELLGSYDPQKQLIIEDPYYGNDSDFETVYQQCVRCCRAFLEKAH
Sequence of UniProt Q562R1 (Q562R1 whole entry, looked up): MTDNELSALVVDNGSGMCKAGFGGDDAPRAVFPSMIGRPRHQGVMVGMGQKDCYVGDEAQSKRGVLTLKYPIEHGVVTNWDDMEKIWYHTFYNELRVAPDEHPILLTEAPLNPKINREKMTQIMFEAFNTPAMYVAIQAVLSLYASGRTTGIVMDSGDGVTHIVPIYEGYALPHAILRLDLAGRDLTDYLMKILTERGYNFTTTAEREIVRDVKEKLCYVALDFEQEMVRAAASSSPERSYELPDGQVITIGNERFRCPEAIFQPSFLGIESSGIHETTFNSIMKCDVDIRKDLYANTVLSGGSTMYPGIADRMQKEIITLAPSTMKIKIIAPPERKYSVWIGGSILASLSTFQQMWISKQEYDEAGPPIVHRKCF
Sequence of UniProt Q96P47 (Q96P47 whole entry, looked up): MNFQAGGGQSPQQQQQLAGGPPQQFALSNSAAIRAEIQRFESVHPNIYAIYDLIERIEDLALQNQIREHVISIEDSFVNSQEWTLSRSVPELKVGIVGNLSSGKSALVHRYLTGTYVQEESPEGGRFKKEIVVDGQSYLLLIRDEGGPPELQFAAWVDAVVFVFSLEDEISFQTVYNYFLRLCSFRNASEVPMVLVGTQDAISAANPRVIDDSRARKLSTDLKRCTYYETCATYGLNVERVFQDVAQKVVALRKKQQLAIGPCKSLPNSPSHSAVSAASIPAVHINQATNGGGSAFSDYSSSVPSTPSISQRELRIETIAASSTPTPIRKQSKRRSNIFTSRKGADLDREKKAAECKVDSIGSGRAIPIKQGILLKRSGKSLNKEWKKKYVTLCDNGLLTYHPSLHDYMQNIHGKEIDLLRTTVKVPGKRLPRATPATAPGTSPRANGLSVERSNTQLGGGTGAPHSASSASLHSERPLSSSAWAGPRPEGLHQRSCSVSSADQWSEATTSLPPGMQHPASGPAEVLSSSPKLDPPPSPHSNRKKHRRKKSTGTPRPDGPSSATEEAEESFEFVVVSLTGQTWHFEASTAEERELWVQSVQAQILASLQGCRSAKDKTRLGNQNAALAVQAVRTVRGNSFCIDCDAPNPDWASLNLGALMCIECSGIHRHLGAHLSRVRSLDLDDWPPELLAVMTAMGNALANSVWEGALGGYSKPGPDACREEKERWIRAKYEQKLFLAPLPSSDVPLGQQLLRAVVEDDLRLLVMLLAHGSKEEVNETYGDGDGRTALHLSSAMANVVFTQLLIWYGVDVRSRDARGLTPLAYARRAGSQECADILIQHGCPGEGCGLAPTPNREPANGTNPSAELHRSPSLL
Sequence of UniProt Q9UKV5 (Q9UKV5 whole entry, looked up): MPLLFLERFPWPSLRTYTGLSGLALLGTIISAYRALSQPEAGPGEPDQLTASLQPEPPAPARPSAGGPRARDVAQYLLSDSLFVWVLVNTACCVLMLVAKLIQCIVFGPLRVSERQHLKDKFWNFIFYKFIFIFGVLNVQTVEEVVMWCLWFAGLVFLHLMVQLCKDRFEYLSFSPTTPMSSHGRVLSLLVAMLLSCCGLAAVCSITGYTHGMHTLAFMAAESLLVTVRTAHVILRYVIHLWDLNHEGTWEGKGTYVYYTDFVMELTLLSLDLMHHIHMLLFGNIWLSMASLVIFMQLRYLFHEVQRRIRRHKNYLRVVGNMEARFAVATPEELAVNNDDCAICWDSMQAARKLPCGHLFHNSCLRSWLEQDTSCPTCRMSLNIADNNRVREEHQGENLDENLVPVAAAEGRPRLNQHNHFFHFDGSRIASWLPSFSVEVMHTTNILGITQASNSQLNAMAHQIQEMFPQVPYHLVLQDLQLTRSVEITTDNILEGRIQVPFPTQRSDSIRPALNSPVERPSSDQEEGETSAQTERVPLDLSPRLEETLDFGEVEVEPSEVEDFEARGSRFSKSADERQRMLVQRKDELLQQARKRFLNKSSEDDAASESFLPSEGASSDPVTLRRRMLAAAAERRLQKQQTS

Row | Target | log2 fold change (IRAK-1-4 Inhibitor I) | log2 fold change (ibrutinib) | log2 fold change [1] | log2 fold change (ralimetinib) | log2 fold change [2] | log2 fold change [3] | log2 fold change [4] | log2 fold change (pinometostat) | log2 fold change [5] | log2 fold change [6] | log2 fold change [7] | log2 fold change [8] | log2 fold change [9] | log2 fold change [10] | log2 fold change (Nexturastat A) | log2 fold change [11] | log2 fold change [12] | log2 fold change (givinostat) | log2 fold change (barasertib) | log2 fold change (vemurafenib)
1 | AGAP3 isoform 4 (UniProt Q96P47) | -0.024 | -0.018 | -0.223 | 0.25 | 0.009 | -0.182 | -0.044 | 0.245 | -0.107 | -0.043 | 0.037 | 0.071 | -0.039 | -0.081 | 0.252 | -0.022 | 0.089 | 0.113 | 0.199 | –
2 | ACP1 (UniProt P24666) | -0.027 | -0.073 | -0.083 | – | -0.238 | -0.071 | – | 0.107 | -0.055 | -0.087 | 0.007 | – | 0.01 | -0.123 | 0.001 | -0.047 | 0.039 | 0.076 | 0.12 | 0.071
3 | ABHD11 (UniProt Q8NFV4) | -0.031 | 0.031 | -0.007 | -0.123 | -0.006 | -0.043 | 0.068 | -0.027 | -0.016 | 0.026 | – | -0.065 | -0.004 | 0.003 | -0.028 | -0.011 | 0.023 | 0.02 | 0.057 | 0.139
4 | AP2M1 (UniProt C9JTK4) | 0.056 | -0.044 | 0.049 | – | 0.005 | – | – | 0.03 | 0.085 | 0.001 | -0.04 | – | – | -0.033 | 0.009 | – | -0.172 | – | -0.079 | -0.262
5 | ACSM3 (UniProt Q53FZ2) | 0 | -0.021 | -0.11 | -0.003 | -0.397 (active) | -0.155 | -0.086 | 0.046 | -0.001 | 0.041 | -0.069 | -0.056 | 0.019 | -0.029 | -0.096 | 0.036 | 0.018 | 0.039 | 0.103 | 0.033
6 | APOH (UniProt P02749) | 0.13 | 0.155 | 0.211 | -0.131 | – | -0.067 | 0.119 | -0.117 | 0.419 | -0.126 | -0.346 | 0.265 | 0.055 | 0.192 | – | -0.063 | -0.611 | 0.046 | -0.203 | 0.225
7 | ATXN3 isoform 1 (UniProt P54252) | -0.031 | 0.028 | 0.065 | 0.018 | – | -0.314 | 0.234 | 0.021 | 0.018 | 0.016 | – | -0.08 | 0.012 | -0.043 | – | 0.04 | -0.016 | 0.02 | 0.179 | 0.005
8 | ATP23 (UniProt Q9Y6H3) | 0.091 | -0.009 | -0.004 | -0.043 | 0.02 | -0.136 | 0.025 | -0.014 | 0.011 | -0.01 | 0.027 | -0.013 | 0.122 | 0.058 | -0.172 | -0.039 | -0.031 | -0.012 | -0.049 | 0.021
9 | AMFR (UniProt Q9UKV5) | -0.083 | -0.039 | 0.07 | 0.117 | -0.034 | -0.375 (active) | 0.12 | 0.077 | -0.011 | 0.019 | -0.013 | 0.01 | -0.029 | -0.104 | -0.033 | 0.009 | -0.042 | 0.086 | 0.041 | 0.005
10 | ACOX3 (UniProt O15254) | 0.095 | 0.035 | -0.177 | – | 0.061 | 0.022 | – | -0.021 | -0.081 | -0.051 | 0.111 | – | -0.192 | -0.011 | 0.039 | -0.009 | 0.184 | -0.01 | -0.035 | 0.057
11 | ALDH2 isoform 2 (UniProt P05091) | – | -0.1 | -0.133 | -0.18 | 0.029 | – | 0.063 | – | – | 0.087 | 0.075 | -0.049 | -0.106 | – | -0.103 | -0.141 | – | – | 0.099 | -0.023
12 | AZI2 (UniProt Q9H6S1) | – | 0.046 | – | -0.241 | – | -0.126 | -0.09 | – | -0.018 | 0.022 | -0.091 | 0.045 | – | – | – | – | – | 0.028 | -0.023 | 0.047
13 | ATF1 (UniProt P18846) | – | -0.02 | -0.02 | – | -0.07 | 0.081 | – | – | -0.04 | -0.127 | -0.066 | – | -0.113 | – | -0.026 | -0.016 | 0.002 | 0.003 | 0.079 | 0.035
14 | AP2S1 (UniProt M0QZ21) | – | – | – | – | – | – | – | – | – | 0.139 | – | – | – | – | – | – | – | – | – | –
15 | BSCL2 isoform 4 (UniProt Q96G97) | – | 0.069 | -0.109 | – | 0.003 | -0.219 | – | – | -0.122 | 0.023 | – | – | -0.073 | – | -0.174 | -0.043 | -0.124 | 0.052 | 0.199 | 0.179
16 | ADD3 isoform 2 (UniProt Q9UEY8) | 0.008 | – | -0.433 | -0.015 | 0.005 | – | 0.009 | 0.108 | – | -0.063 | 0.034 | -0.021 | -0.08 | -0.017 | -0.029 | 0.014 | -0.017 | – | – | 0.059
17 | ASS1 (UniProt P00966) | – | 0.05 | -0.155 | -0.022 | -0.064 | -0.122 | 0.006 | – | -0.071 | -0.021 | -0.073 | -0.015 | -0.06 | – | 0.023 | 0.003 | 0.004 | 0.031 | -0.063 | -0.042
18 | ACTBL2 (UniProt Q562R1) | – | 0 | -0.156 | 0.351 | 0.132 | 0.372 | 0.195 | – | 0.406 | – | 0.238 | 0.243 | -0.385 | – | -0.049 | -0.41 | 0.073 | -0.342 | 0.161 | 0.139

From the supplement of paper PMC10849652
